Hits are enriched below; roughly 8% of the tested compounds scored in any of these assays.
FMDV antiviral = blocks foot and mouth disease virus | FMDV antiviral cell-based qHTS | Potency, µM (series often up to 57.9 µM), most hits filed as inhibitors | 410,000 compounds, 1.2% hits | AID 1159524; calls by dose curve; tested in HEK293T cells; further: read-out not given here; nearly all actives have a fitted effect of over 45% in size
HCV inh = blocks hepatitis C virus | Huh7.5.1 HCVcc-Cre infection, luciferase reporter, 44 h | Potency, µM (titrated, usually from 41.8 µM), hits mostly inhibitors | 340,000 compounds, 3.4% hits; active means well fitted inhibition curve with a large enough effect; inconclusive means small, poorly fitted or top-dose-only effect, or another doubt; inactive means no such curve, though single readings can be large or run the other way
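Reporter virus HCVcc-Cre (~0.5 moi) infects cells exposed to compound; seeding density 1,000 cells/well with 4 h settling beforehand. Luminescence, 15 sec read, taken 44 h post-infection following a 15 min RT substrate incubation.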
Marburg entry inh = Marburg virus entry inhibition; Marburg virus pseudotyped entry inhibition, cell reporter; Potency, µM (series often up to 37.8 µM), actives largely listed as inhibitors; 300,000 compounds, 1.8% hits; AID 540276; calls by dose curve; tested in HEK293 cells
SARS PLP yeast = SARS-CoV PLP inhibition in yeast. S. cerevisiae expressing SARS-CoV PLpro, growth rescue. 330,000 compounds, 0.19% hits. AID 485353. Potency, µM (series often up to 32.9 µM), actives largely listed as activators; calls by dose curve; further: nearly all actives have a fitted effect of over 55% in size
Lassa entry inh = inhibitors of Lassa virus binding or cell entry. AID 540256. Lassa virus pseudotype entry inhibition, cell reporter. 300,000 compounds, 1.2% hits. Potency, µM (doses to about 37.9 µM), hits mostly inhibitors; calls by dose curve; tested in HEK293 cells; further: nearly all actives have a fitted effect of over 50% in size
HCMV antiviral = blocks human cytomegalovirus replication; HFF cells, HCMV-luciferase reporter, 72 h; hits give low values; activity change, negative = inhibition, % at 57.5 µM; 410,000 compounds, 4.5% hits; AID 1259415; in the data active means activity change below about -60%; inconclusive means no clear call, values can overlap the other calls; inactive means above about -39%
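Screen run at 2 compound doses on HFFs infected with reporter HCMV, MOI 1 PFU/cell. Luciferase activity from cell lysates at 72 h post infection gave inhibition relative to buffer-only and Salinomycin wells.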
A number is an active result; i = inactive; ? = inconclusive; nt = no result given; [ ] = remark or other dose.

SMILES	FMDV antiviral	HCV inh	Marburg entry inh	SARS PLP yeast	Lassa entry inh	HCMV antiviral
Cc1ccccc1N1C(=O)C[C@@H](Sc2nnc(-c3ccccc3)o2)C1=O	nt	nt	i	nt	nt	nt
O=C(Nc1cc(Cl)cc(Cl)c1)c1ccc(F)c(S(=O)(=O)N2CCCC2)c1	?	nt	nt	nt	?	i
O=C(OCC#CCSc1nnc(-c2cccc3ccccc23)s1)c1cccs1	nt	nt	nt	i	nt	nt
CC(C)(C)OC(=O)N(CCc1ccccc1)Cc1ccc(OCc2cccc(NC(=O)C3CCCC3)c2)cc1	i	i[8.37 µM]	nt	nt	nt	i
Cc1cc(C(=O)OCc2nnc(-c3ccccc3)o2)c(C)n1-c1ccccc1	?	14.1µM	i	i	?	i
CS(=O)(=O)N1CCc2cc(S(=O)(=O)Nc3ccc4c(c3)OCCO4)ccc21	i	?	?	i	i	-84
CC[C@]12c3[nH]c4cc(-c5ccco5)ccc4c3CCN1C(=O)[C@@H](CC(=O)NC(C)(C)C)C[C@@H]2C(=O)N1CCN(C(=O)c2ccco2)CC1	i	i[8.37 µM]	i	i	nt	i
CCN(C[C@H]1N[C@@](CC)(C(=O)OC)[C@H]2C(=O)N(C)C(=O)[C@@H]12)S(=O)(=O)c1ccccc1	i	i	nt	i	nt	i
O=C(C1CCC1)N1CCc2cc(S(=O)(=O)Nc3ccc4c(c3)OCCO4)ccc21	i	?	i	i	i	-82
COc1cccc(S(=O)(=O)N(C)C[C@@H]2OCc3cn(nn3)CCCC(=O)N([C@H](C)CO)C[C@H]2C)c1	i	nt	nt	nt	nt	i
CN(Cc1ccccc1)S(=O)(=O)c1ccc2[nH]cc(C(=O)NCC3CCCO3)c(=O)c2c1 (centres undefined)	?	nt	i	i	i	-107
COc1ccc(-c2noc(CCC(=O)NCC3CCCO3)n2)cc1OC (centres undefined)	i	i	nt	i	nt	i
CCOC(=O)[C@]12Cc3cc(C)ccc3[C@H]1N(Cc1ccccc1)C(=O)c1cc(F)c(F)cc12	11µM	nt	nt	nt	nt	-109
COc1cc(CN2CCN(Cc3ccc([N+](=O)[O-])cc3)CC2)c([N+](=O)[O-])cc1OC	?	i	nt	i	nt	-76
O=C(O)c1ccc(CSCc2ccccc2)o1	i	nt	nt	nt	nt	-85
O=C(Nc1ccccc1N1CCCCC1)c1ccc(F)c(S(=O)(=O)N2CCOCC2)c1	i	10µM	i	i	i	i
CCCCCCc1cc2cc(C(=O)OCC)c(=O)oc2cc1O	i	i	nt	i	nt	i
CCOc1ccc(/C=C/C(=O)C(C(N)=O)=C2SCCS2)cc1	i	i	?	i	i	-73
NC(Cc1ccccc1)c1csc(NC(=O)c2cccc(OC(F)(F)F)c2)n1 (centres undefined)	?	nt	nt	nt	nt	-101
Cn1c(C(=O)N2CCCC(C(=O)NCCCSC3CCCCC3)C2)cc2sccc21 (centres undefined)	?	?	?	i	13µM	-61
CCOc1ccc(N(CC(=O)Nc2c(C)n(C)n(-c3ccccc3)c2=O)S(=O)(=O)c2ccc(F)cc2)cc1	i	nt	?	i	?	-66.2
Cc1c(CCC(=O)O)c(=O)oc2cc3occ(-c4ccc(Br)cc4)c3cc12	i	i	i	i	i	-62.1
Cc1ccc(CCC(=O)Nc2ccc(Cl)cc2Cl)o1	i	nt	nt	nt	nt	-66.3
O=C(NCCCN1CCOCC1)c1cccc(NS(=O)(=O)c2ccc(Br)cc2)c1	i	i	nt	i	nt	i
Cc1ccc(NC(=O)C2CC(O)CN2C(=O)Oc2ccccc2)c(C)c1 (centres undefined)	i	i	i	i	i	i
SMILES	FMDV antiviral	HCV inh	Marburg entry inh	SARS PLP yeast	Lassa entry inh	HCMV antiviral
CC(C)c1nc2ccc(C(=O)Nc3ccccc3F)cc2o1	?	nt	nt	nt	i	-63
CCCCN(CCCC)C(=O)c1cc2ccccc2c(=O)o1	i	i	i	i	i	-68.1
Clc1cccc(Cc2c(-c3ccco3)nc3ccc(Cl)cn23)c1	39.8µM	nt	nt	nt	nt	i
Cc1ccc(Cl)c(OCC(=O)NCC(c2cccs2)N2CCOCC2)c1 (centres undefined)	?	12.6µM	?	i	?	-67.7
COc1ccc(C(CCNCc2ccccc2)c2ccc(F)cc2)cc1 (centres undefined)	i	6.3µM	?	i	?	i
O=c1c2ccccc2c(C=Nc2cccc(O)c2)c(O)n1-c1ccc2c(c1)OCO2	i	i	i	i	i	-86.1
CCc1ccc(NC(=S)/N=C(\N)Nc2nc(C)c3cc(CC)ccc3n2)cc1	?	16µM	?	i	?	i
CCC1(C2CCN(C(=O)c3ccccc3C)CC2)NC(=O)N(CCc2scnc2C)C1=O (centres undefined)	i	nt	nt	nt	nt	nt
CCc1ccc(/C=C/C(=O)c2c(C)cc(C)[nH]c2=O)cc1	28.2µM	?	?	i	?	-95.0
Cc1sc2nc(CSCC(=O)N(CCC#N)c3ccccc3)[nH]c(=O)c2c1C	i	i	nt	i	nt	i
COc1ccc(C(CCNCc2ccc(F)cc2)c2ccc(F)cc2)cc1 (centres undefined)	i	?	15µM	i	?	?
O=C(c1cccc(Cl)c1)N1CCC(=O)N([C@H](COCc2ccccc2)Cc2ccccc2)CC1	i	nt	nt	nt	nt	i
Cc1ccc(-c2cc(NC(=O)C(C)Oc3ccccc3F)on2)cc1 (centres undefined)	i	nt	i	nt	i	i
COc1ccc(C2(CNC(=O)c3ccc(Br)o3)CCOCC2)cc1	i	i	i	i	i	i
Cc1ccc(S(=O)(=O)NCC2COc3ccccc3O2)cc1 (centres undefined)	i	i	i	i	i	i
Oc1ccccc1-c1nc(/C=C/c2ccc(F)cc2)nn1-c1ccccc1	i	nt	i	nt	i	i
COc1ccc(-n2nnc3c(=O)n(Cc4cc(C)ccc4C)cnc32)cc1	i	?	i	i	1.2µM	i
O=C(c1cc2cc(Cl)ccc2[nH]1)N1CCc2ccccc2C1	i	?	nt	i	nt	i
O=C(CN1CCN(c2ccccc2F)CC1)NC(=O)NC1CCCCC1	i	i	i	i	i	i
CCOc1ccc(C2CC(=O)Nc3nc(SCc4ccccc4C)[nH]c(=O)c32)cc1OC (centres undefined)	i	nt	i	nt	i	-102.4
S=C(NCCc1ccccc1)Nc1ccccc1Cl	i	i	i	i	i	-64
Fc1ccc(NC2=NCCCCC2)cc1	i	i	i	i	nt	i
O=C(O)c1cccc(N/N=C/c2ccc(OC(F)(F)F)cc2)c1	25.1µM	i	?	i	?	i
CCOC(=O)C1CCCN(C(=O)c2ccc(Cn3c(=S)[nH]c4cc(C(=O)OC)ccc4c3=O)cc2)C1 (centres undefined)	i	?	?	i	i	i
Cc1nnn(C23CC4CC(CC(C4)C2)C3)n1	i	i	i	nt	i	i
SMILES	FMDV antiviral	HCV inh	Marburg entry inh	SARS PLP yeast	Lassa entry inh	HCMV antiviral
CC1CCCN(C(=O)c2ccc3c(=O)n(C4CCCC4)c(=S)[nH]c3c2)C1 (centres undefined)	?	10µM	i	i	?	-62
COCCNC(=O)C(c1ccc(C)o1)N(C(=O)c1snc(C(N)=O)c1N)c1cc(C)cc(C)c1 (centres undefined)	nt	i	i	i	?	-78
Cc1cc(C)n(C(C)CC(=O)Nc2ccc(C)c(F)c2)n1 (centres undefined)	i	nt	nt	nt	i	i
NS(=O)(=O)c1ccc(CCNCC(=O)N2CCC(Cc3ccccc3)CC2)cc1	i	11µM	nt	i	nt	-61
O=C(c1cc(Cl)ccc1Cl)N1CCN(c2ccccn2)CC1	?	i	?	i	i	?
CCc1ccccc1NC(=O)Cn1c(=O)n(Cc2ccc3c(c2)OCO3)c(=O)c2ccc(C(=O)NC3CCCCC3)cc21	i	nt	i	nt	i	i
CCOc1cc(C2CC(=O)Nc3nc(SCc4ccccc4)[nH]c(=O)c32)ccc1O (centres undefined)	i	nt	i	nt	i	i
O=C(NC(c1cccnc1)C(F)(F)F)c1cc(COc2ccc3c(c2)CCCC3)on1 (centres undefined)	i	4.5µM	nt	i	nt	-82
